In PubChem BioAssay AID602340 (Broad Institute, 2012):
In all, about 330,000 compounds went through this assay and about 2,600 (0.79%) were called active. The sample holds actives, similar compounds and a random draw of the others, so the mix is not that of the screen. A number with no mark means an inactive call.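 The calls were made as follows: active = mean ATP rescue above about 67%, or every replicate alone reaching that limit (limit read from the data, passing the limit was not always enough); inconclusive = no clear call, values can overlap the other calls; inactive = mean under the limit and some replicate under it.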

Assay: suppressors of statin myotoxicity in C2C12 myotubes, primary screen, cell-based, single point, plate reader (AID 602340);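 also: myotubes were challenged with 10 µM simvastatin during compound exposure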
Conditions: C2C12 myotubes + simvastatin, ATP luminescence, 48 h; at 7.49 µM; hits give high values; scaled: DMSO 0, geranylgeraniol control 100
In the case of `O=C(Nc1ccc(Cl)cc1)c1cc2nc(C3CC3)cc(C(F)(F)F)n2n1`, the rescue of ATP level is reported as 98.2% (active). With `CCOc1ccc(Nc2nc(Cc3nnc(SCC(=O)c4ccc(C)cc4)o3)cs2)cc1` the rescue of ATP level was 76.7% (active). `COc1cccc(C(=O)Nc2ccc3c(c2)C(=O)N(C)[C@@H]2CC[C@H](CC(=O)NCC4CC4)O[C@@H]2CO3)c1` gave a rescue of ATP level of 4.48%. `O=C(CSc1ncn[nH]1)N/N=C/c1ccc(F)cc1` showed a rescue of ATP level of 2.49%. In the case of `C[C@@H]1CN([C@H](C)CO)C(=O)c2cc(C#Cc3ccncc3)cnc2O[C@H]1CN(C)Cc1ccncc1`, the rescue of ATP level is reported as -5.15%. In the case of `CC(C)NC(=O)N(C)C[C@@H]1Oc2ccc(N(C)C)cc2C(=O)N([C@@H](C)CO)C[C@H]1C`, the rescue of ATP level is reported as -49%. With `C=CCNC(=S)N/N=C/c1ccc(OCc2ccccc2)cc1` the rescue of ATP level was 106% (active). `Cc1noc(C)c1NC(=O)N[C@@H]1CC[C@H](CCNC(=O)C2CCC2)O[C@@H]1CO` gave a rescue of ATP level of 3.99%. `CN(C)c1ccc(/C=N/NC(=O)c2ccc(Cn3cc(Br)cn3)o2)cc1` showed a rescue of ATP level of -6.78%. Compound `Fc1ccccc1COc1cccc2cccnc12` has a rescue of ATP level of 8.73%. `O=C(NCC[C@H]1CC[C@@H](NC(=O)C2CCCCC2)[C@@H](CO)O1)c1ccc(F)cc1` gave a rescue of ATP level of 10.2%. `C[C@H](CO)N1C[C@H](C)[C@@H](CN(C)Cc2cccc(F)c2)Oc2cc(C#CC3CC3)ccc2S1(=O)=O` gave a rescue of ATP level of -17.1%. Work on `CCCC#Cc1cnc2c(c1)C(=O)N([C@H](C)CO)C[C@@H](C)[C@@H](CN(C)C(=O)Nc1ccccc1OC)O2` yielded a rescue of ATP level of 11.6%. In the case of `CO[C@H]1CN(C)C(=O)c2ccc(NC(=O)c3ccccc3F)cc2OC[C@H](C)N(C(=O)c2ccccc2F)C[C@H]1C`, the rescue of ATP level is reported as -0.874%. In the case of `Cc1ccc(-c2csc(NC(=O)c3cccs3)n2)cc1`, the rescue of ATP level is reported as 112% (active). With `CCC(=O)Nc1ccccc1N1CCN(S(C)(=O)=O)CC1` the rescue of ATP level was 5.38%. `Cc1noc(C)c1NC(=O)N(C)C[C@@H]1Oc2ccc(NS(=O)(=O)c3ccc(F)cc3)cc2CC(=O)N([C@@H](C)CO)C[C@H]1C` gave a rescue of ATP level of -7.19%. `Cc1ccnc(NC(=O)CCNS(=O)(=O)c2ccc(C)c(C)c2)c1` showed a rescue of ATP level of 0.26%. `CC(C)NC(=O)N1[C@H](CO)[C@@H]2c3ccccc3N(C(=O)c3ccccc3F)C[C@@H]21` showed a rescue of ATP level of 6.22%. `O=C(CSc1nnc(-c2ccccc2O)o1)NC1CCCCC1` showed a rescue of ATP level of -6.5%. `NC(=O)Nc1ccc(C(=O)OCC(=O)NC2CCCc3ccccc32)cc1` (stereo unspecified) showed a rescue of ATP level of -1.62%.
